Assay results taken from the supplement of paper PMC6555819.

Tests used:
Assay in all cases: PBM binding z-score (relative to random genomic background probes); higher = stronger binding; sequences stand for … in GC…GCGATTGACAGCGTAGAATGAAGG
[1] = system: PPARg:RXRa DBDmut IVT, anti-RXR (DBD mutation: RXRa K156A/R161A, NR concentration 270 nM, RXRa partner concentration 90 nM)
Method in brief: (§1)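 The probes on custom Agilent 4×180K protein-binding microarrays were double-stranded, with 34-nt variable regions bearing direct-repeat seeds, single-nucleotide variants, half-site ablations and random human genomic background sequences. Incubation lasted 1 h with ligand-free nuclear receptor dimers in PBS pH 7.4, 2% milk, 0.02% Triton X-100, 1 mM DTT, 0.2 mg/mL BSA and 0.4 mg/ml salmon testes DNA. Antibodies against each partner (one per run) detected bound dimers, and fluorescence scans were regression-normalized. Binding z-scores take the random background probes as reference.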

[2] = system: PPARg:RXRa IVT, anti-PPARg (NR concentration 270 nM, RXRa partner concentration 90 nM)
Method in brief: as §1

[3] = system: PPARg DBDmut:RXRa IVT, anti-PPARg (DBD mutation: PPARg1 K132A/R137A, NR concentration 270 nM, RXRa partner concentration 90 nM)
Method in brief: as §1

[4] = system: PPARg DBDmut IVT, anti-PPARg (DBD mutation: PPARg1 K132A/R137A, NR concentration 270 nM)
Method in brief: as §1

[5] = system: PPARg homodimer (NR concentration 180 nM)
Method in brief: as §1

[6] = system: PXR:RXRa (NR concentration 270 nM, RXRa partner concentration 90 nM)
Method in brief: as §1

[7] = system: PXR homodimer (NR concentration 270 nM)
Method in brief: as §1

[8] = system: RARa:RXR (NR concentration 270 nM, RXRa partner concentration 90 nM)
Method in brief: as §1

[9] = system: RARa homodimer (NR concentration 270 nM)
Method in brief: as §1

[10] = system: RARb:RXRa (NR concentration 270 nM, RXRa partner concentration 90 nM)
Method in brief: as §1

[11] = system: RARb homodimer (NR concentration 270 nM)
Method in brief: as §1

[12] = system: RARg:RXRa (NR concentration 270 nM, RXRa partner concentration 90 nM)
Method in brief: as §1

[13] = system: RARg homodimer (NR concentration 270 nM)
Method in brief: as §1

[14] = system: RXRa DBDmut IVT, anti-RXR (DBD mutation: RXRa K156A/R161A, NR concentration 90 nM)
Method in brief: as §1

[15] = system: RXRa homodimer (NR concentration 180 nM)
Method in brief: as §1

[16] = system: THRa:RXRa (NR concentration 90 nM, RXRa partner concentration 90 nM)
Method in brief: as §1

[17] = system: THRa homodimer (NR concentration 90 nM)
Method in brief: as §1

[18] = system: VDR homodimer (NR concentration 270 nM)
Method in brief: as §1

Sequence: ACTATTAGTTGAATTAGGGCAACCGATACGACGC
- PBM binding z-score [1]: 2.66
- PBM binding z-score [2]: 3.69
- PBM binding z-score [3]: 1.92
- PBM binding z-score [4]: 1.76
- PBM binding z-score [5]: 1.34
- PBM binding z-score [6]: -0.0416
- PBM binding z-score [7]: 0.205
- PBM binding z-score [8]: 0.264
- PBM binding z-score [9]: 1.47
- PBM binding z-score [10]: 0.87
- PBM binding z-score [11]: 0.778
- PBM binding z-score [12]: 0.551
- PBM binding z-score [13]: 0.997
- PBM binding z-score [14]: 0.675
- PBM binding z-score [15]: 0.283
- PBM binding z-score [16]: 1.54
- PBM binding z-score [17]: 0.513
- PBM binding z-score [18]: 0.497

Sequence: GCATATAGGTAATACAAGGTGCAAGTCCGATTGT
- PBM binding z-score [1]: 3.88
- PBM binding z-score [2]: 2.81
- PBM binding z-score [3]: 0.731
- PBM binding z-score [4]: 0.109
- PBM binding z-score [5]: 0.579
- PBM binding z-score [6]: -0.0713
- PBM binding z-score [7]: 0.191
- PBM binding z-score [8]: 0.538
- PBM binding z-score [9]: 0.49
- PBM binding z-score [10]: -0.282
- PBM binding z-score [11]: -0.0695
- PBM binding z-score [12]: 0.291
- PBM binding z-score [13]: 0.14
- PBM binding z-score [14]: 0.314
- PBM binding z-score [15]: 0.27
- PBM binding z-score [16]: 1.52
- PBM binding z-score [17]: -0.516
- PBM binding z-score [18]: 0.533

Sequence: CCTGCTAGGTGATGGTCAGCTAATCTACAGTATG
- PBM binding z-score [1]: 1.57
- PBM binding z-score [2]: 1.13
- PBM binding z-score [3]: -1.09
- PBM binding z-score [4]: -0.973
- PBM binding z-score [5]: -0.218
- PBM binding z-score [6]: -0.725
- PBM binding z-score [7]: -0.701
- PBM binding z-score [8]: -0.72
- PBM binding z-score [9]: -0.885
- PBM binding z-score [10]: 0.079
- PBM binding z-score [11]: -0.121
- PBM binding z-score [12]: -0.189
- PBM binding z-score [13]: 0.108
- PBM binding z-score [14]: -0.024
- PBM binding z-score [15]: -0.424
- PBM binding z-score [16]: -0.498
- PBM binding z-score [17]: -0.545
- PBM binding z-score [18]: -0.612

Sequence: ATCTCTAGGTAAAAGGTCAGTGAATCCCGAGGAT
- PBM binding z-score [1]: 3.67
- PBM binding z-score [2]: 5.64
- PBM binding z-score [3]: 1.49
- PBM binding z-score [4]: 2.13
- PBM binding z-score [5]: 2.81
- PBM binding z-score [6]: 3.49
- PBM binding z-score [7]: 0.63
- PBM binding z-score [8]: 4.68
- PBM binding z-score [9]: 1.9
- PBM binding z-score [10]: 4.56
- PBM binding z-score [11]: 4.43
- PBM binding z-score [12]: 4.54
- PBM binding z-score [13]: 4.74
- PBM binding z-score [14]: 0.227
- PBM binding z-score [15]: 4.83
- PBM binding z-score [16]: 3.34
- PBM binding z-score [17]: 0.855
- PBM binding z-score [18]: 0.867

Sequence: CAAATTAGGTCACAGAGGTCAAAGTCCGTGCGTA
- PBM binding z-score [1]: 8.01
- PBM binding z-score [2]: 8.49
- PBM binding z-score [3]: 2.82
- PBM binding z-score [4]: 1.45
- PBM binding z-score [5]: 5.32
- PBM binding z-score [6]: 6.74
- PBM binding z-score [7]: 11.4
- PBM binding z-score [8]: 7.4
- PBM binding z-score [9]: 3.41
- PBM binding z-score [10]: 5.27
- PBM binding z-score [11]: 5.59
- PBM binding z-score [12]: 7.24
- PBM binding z-score [13]: 7.81
- PBM binding z-score [14]: 3.72
- PBM binding z-score [15]: 7.43
- PBM binding z-score [16]: 4.73
- PBM binding z-score [17]: 3.68
- PBM binding z-score [18]: 6.37

Sequence: GCTGCTAGGGCAACTGATGGTCAGCTAAAGCTCG
- PBM binding z-score [1]: 2.82
- PBM binding z-score [2]: 1.23
- PBM binding z-score [3]: -0.683
- PBM binding z-score [4]: -1.08
- PBM binding z-score [5]: -0.93
- PBM binding z-score [6]: -0.816
- PBM binding z-score [7]: -0.96
- PBM binding z-score [8]: -0.619
- PBM binding z-score [9]: -1.23
- PBM binding z-score [10]: 1.56
- PBM binding z-score [11]: 0.973
- PBM binding z-score [12]: 0.792
- PBM binding z-score [13]: 1.27
- PBM binding z-score [14]: -0.0325
- PBM binding z-score [15]: -0.494
- PBM binding z-score [16]: -0.0894
- PBM binding z-score [17]: -1.3
- PBM binding z-score [18]: -1.03

Sequence: TCTTGTAGAACAAAGGTTAAGAAAGCCGAAGCCT
- PBM binding z-score [1]: 2.26
- PBM binding z-score [2]: 3.87
- PBM binding z-score [3]: 0.00137
- PBM binding z-score [4]: 0.832
- PBM binding z-score [5]: 0.868
- PBM binding z-score [6]: 1.31
- PBM binding z-score [7]: -0.451
- PBM binding z-score [8]: 2.33
- PBM binding z-score [9]: 0.221
- PBM binding z-score [10]: 1.81
- PBM binding z-score [11]: 1.45
- PBM binding z-score [12]: 1.55
- PBM binding z-score [13]: 0.851
- PBM binding z-score [14]: 0.724
- PBM binding z-score [15]: 2.32
- PBM binding z-score [16]: 1.05
- PBM binding z-score [17]: -0.79
- PBM binding z-score [18]: -0.438
